# High-throughput results as filed in PubChem BioAssay.
# A selection: hits, their analogues and other compounds. The true share with any hit is near 2.9%.
# KLK7 zymogen act = activators of human kallikrein-7 zymogen | P49862 | purified proKLK7, EDANS-DABCYL substrate fluorescence; 100% is mature enzyme control, 0% vehicle | activation, % at 7 µM | 370,000 tested, 0.9% active | AID 652039;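 active = activation above the mean of all tested compounds plus 3 SD, computed per campaign excluding outliers beyond control limits, cut at about 13% in these data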
# ADAM10 inh = inhibits human ADAM10. 370,000 tested, 0.62% active. recombinant ADAM10, EDANS/DABCYL FRET peptide cleavage, 3 h. inhibition, % at 7 µM. O14672. AID 720582;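 active = inhibition above a per-campaign cutoff equal to the mean of compounds falling between control-based bounds plus 3 SD, cut at about 20% in these data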;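 note: 0% = DMSO wells while the 100% control is not disclosed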
# Target sequence (O14672 214-748 limits assumed): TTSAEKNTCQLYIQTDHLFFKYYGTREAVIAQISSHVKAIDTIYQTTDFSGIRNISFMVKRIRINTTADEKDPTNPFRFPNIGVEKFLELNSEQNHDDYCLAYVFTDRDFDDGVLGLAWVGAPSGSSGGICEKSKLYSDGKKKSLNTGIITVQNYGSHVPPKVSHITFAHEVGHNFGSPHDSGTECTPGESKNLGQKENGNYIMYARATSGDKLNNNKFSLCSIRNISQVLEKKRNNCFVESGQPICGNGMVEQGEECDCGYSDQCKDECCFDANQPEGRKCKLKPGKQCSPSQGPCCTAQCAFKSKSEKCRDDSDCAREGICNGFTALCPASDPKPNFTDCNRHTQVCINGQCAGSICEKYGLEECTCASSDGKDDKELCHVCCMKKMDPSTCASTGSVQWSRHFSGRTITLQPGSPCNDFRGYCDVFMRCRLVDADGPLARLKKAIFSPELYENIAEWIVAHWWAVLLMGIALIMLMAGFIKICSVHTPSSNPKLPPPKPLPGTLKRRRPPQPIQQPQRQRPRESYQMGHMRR
# PLCb3 inh = PLC-beta3 (human) inhibition, primary screen | inhibition, % at 12.2 µM | Q01970 | Purified PLC-beta3, fluorogenic substrate, fluorescence | 370,000 tested, 0.18% active; in the data active = inhibition above about 11%;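 note: 0% = median of compound wells on plate and 100% = full blocker control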
# ADAM17 inh = inhibitors of human ADAM17. P78536. recombinant ADAM17, EDANS/DABCYL FRET peptide cleavage. inhibition, % at 6.95 µM. 370,000 tested, 0.83% active. AID 720648;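 active = inhibition above the mean of compounds lying between control limits plus 3 SD, set per campaign, cut at about 8.5% in these data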;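 note: 0% = DMSO-only wells as the low control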
# PLCg1 inh = blocks human PLC-gamma1 enzyme activity; P19174; purified PLC-gamma1, fluorogenic substrate, fluorescence; inhibition, % at 12.2 µM; 370,000 tested, 0.84% active; in the data active = inhibition above about 9.5%
# proKLK7 act conf = proKLK7 activation, confirmation. 3,200 tested, 68% active. purified proKLK7, EDANS-DABCYL substrate fluorescence; scaled: vehicle 0, mature enzyme 100. shares compounds with KLK7 zymogen act. activation, % at 7 µM. AID 686949;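 active = activation, as change over the incubation, above the mean of all tested compounds plus 3 SD, cut at about 13% in these data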
# EDANS-DABCYL int = counter-screen for kallikrein-7 activators: EDANS-DABCYL optical interference; shares compounds with KLK7 zymogen act; 3,200 tested, 80% active; EDANS-DABCYL substrate fluorescence interference, no enzyme, 4 h; solvent 0%, active enzyme control 100%; activation, % at 7 µM;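 active = activation above the all-compound mean plus 3 SD, ignoring values outside control-based bounds, cut at about 4.8% in these data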;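 note: value is the 4 h activation minus the activation read at time zero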
# EDANS interf = optically interferes with EDANS-DABCYL fluorescence, kallikrein-7 activator counter-screen | shares compounds with KLK7 zymogen act | EDANS-DABCYL peptide fluorescence interference, no enzyme | EC50, µM | 250 tested, 20% active;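 active = compounds that raise the fluorescence signal in this interference counterscreen, with EC50 at or below 10 µM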;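 note: intact quenched peptide substrate alone read at 355 nm excitation and 520 nm emission; signal is fluorescence gain from T0 to T4 after four hours at room temperature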
# An asterisk follows results filed as active; i = inactive; x = not tested or not shown.
SMILES,KLK7 zymogen act,ADAM10 inh,PLCb3 inh,ADAM17 inh,PLCg1 inh,proKLK7 act conf,EDANS-DABCYL int,others
COc1ccc(-n2ncc(S(=O)(=O)c3ccccc3)c2-c2ccc(Cl)cc2)cc1,1,16,3,8,5,x,x,
Clc1ccc([C@H]2OC[C@@]3(CNCc4ccccn4)CS[C@H](c4ccc(Cl)cc4)N23)cc1,1,0,5,2,0,x,x,
CNC(=O)COC(=O)c1cc2c(C)nn(-c3ccc(F)cc3)c2s1,0,-23,-10,-8,-7,x,x,
Cc1cc(C)nc(SCC(=O)Nc2ccc(S(=O)(=O)Nc3nccs3)cc2)n1,0,14,1,1,3,x,x,
COc1ccccc1CNC(=O)N1CCC(c2nc3ccc(Cl)cc3[nH]2)CC1,0,-3,0,-1,-2,x,x,
COc1ccc(S(=O)(=O)NCC(=O)N2CCN(c3ccccn3)CC2)c(OC)c1,0,-11,0,-3,0,x,x,
O=C(CCC1CCN(C(=O)CC2=CCCCC2)CC1)NCc1ccc(F)cc1,0,-58,-12,-17,-10,x,x,
N=c1c(C(=O)NC2CCCC2)cc2c(=O)n3ccccc3nc2n1CC1CCCO1 (stereo not drawn),105*,i,i,i,i,33*,25*,EDANS interf=>69
COC(=O)C1=CN(Cc2ccc(OC)c(OC)c2)C=C(C(=O)OC)C1c1ccc(O)cc1,21*,i,-434,-451,-382,-147,-168,
C=CCNC(=O)CSc1ncc2c(n1)-c1c(csc1SC)CC2,46*,i,i,i,i,59*,69*,
CN(CCC#N)C(=O)COC(=O)c1cc(Cl)cc(Cl)c1N,16*,i,-407,-473,-339,12,11*,
CCN(CC)C(=O)CN1C(=O)C2(NC(=O)c3ccccc3N2)c2ccccc21 (stereo not drawn),5,-312,-121,-77,-93,x,x,
Cc1ccc(C2NC(=O)c3ccccc3N2)c(C)c1 (stereo not drawn),32*,i,i,i,i,29*,26*,
CS(=O)(=O)NN1C(=O)c2ccccc2NC1c1ccccc1O (stereo not drawn),36*,-307,-300,-114,-257,6,6.4*,
O=C1CCCc2nc3c(cc21)C(O)Oc1ccccc1-3 (stereo not drawn),71*,i,i,-193,i,52*,65*,
CCOC(=O)C1C(=O)C=C(c2ccc([N+](=O)[O-])cc2)CC1c1ccccc1 (stereo not drawn),1,7,-9,0,-8,x,x,
CCCC/C=C1/[C@H](c2ccccc2)N(C)C2=N[C@@H](c3ccccc3)CC(=O)N21,x,3,-8,0,-2,x,x,
Nc1cccc(-c2nc3ccc(N)cc3s2)c1,82*,i,i,i,i,57*,75*,
C[C@]12c3[nH]c4cc(-c5ccco5)ccc4c3CCN1C(=O)[C@@H](CC(=O)NCc1cccc(C(F)(F)F)c1)C[C@@H]2C(=O)N1CCOCC1,16*,-437,i,-125,-490,-1,-2,
CCOc1ccc(C(=O)NC(=S)N(Cc2ccccc2)Cc2ccccc2)cc1,-1,13,-4,2,0,x,x,
Cc1ccc(S(=O)(=O)N2C[C@H]3[C@H]4C(=O)N(c5ccccc5)C(=O)[C@H]4CC(=O)[C@H]3[C@@H]2c2ccc(Cl)cc2)cc1,0,-1,-4,2,-1,x,x,
Cc1cc(=O)oc2c3c(cc(OCC(=O)N4CCC[C@H]4C(=O)O)c12)OC(C)(C)CC3,35*,i,i,i,i,66*,64*,
C[C@@H]1COc2cc(N3CCCC3)ccc2S(=O)(=O)N1C,0,-3,-5,-6,2,x,x,
CC(=O)c1ccc(-c2ccc(C(=O)N3CCC(C(N)=O)CC3)o2)cc1,24*,i,-405,i,-386,27*,29*,
COc1ccc(NC(=O)N(C)[C@H]2C[C@H]3c4[nH]c5c(-c6cccc(C)c6)cccc5c4CCN3C(=O)[C@H]2[C@H](C)O)cc1,-3,-129,-95,-39,-74,x,x,
SMILES,KLK7 zymogen act,ADAM10 inh,PLCb3 inh,ADAM17 inh,PLCg1 inh,proKLK7 act conf,EDANS-DABCYL int,others
C[C@H](O)[C@@H]1CN2CCc3ccc(-c4ccc5c(c4)OCO5)cc3[C@@H]2C[C@@H]1N(C)CC1CCCCC1,1,-5,-3,-2,-6,x,x,
CC(=O)Oc1ccc(-c2cc3c(OC(C)=O)cc(OC(C)=O)cc3oc2=O)cc1,80*,i,i,i,i,63*,72*,
Cc1sc(-c2ccncc2)nc1OC(=O)c1ccc(F)cc1F,14*,-4,-160,1,-149,13*,11*,EDANS interf=i
CCc1nc(N=C(N)N)nc2ccccc12,-4,-13,-3,-2,-2,x,x,
COc1ccccc1-c1nnc(N(C)C(=O)C2CCCO2)s1 (stereo not drawn),18*,-119,-8,-37,-5,26*,26*,
Cc1ccc(-c2nc3ncccn3c2NC(=O)c2cccc(C)c2)cc1,8,-254,-349,-74,-271,x,x,
CCN1CCCCC(NC(=O)c2ccccc2C)C1=O (stereo not drawn),0,1,6,1,3,x,x,
O=C(O)c1ccc(N/N=C/C2=Cc3ccccc3OC2)cc1,15*,-29,-115,-10,-78,4,11*,
C=CC[C@H](CC(=O)N(CCO)Cc1ccccc1)C(=O)NC[C@H](OC(=O)[C@@H](CC=C)CC(=O)OC(C)(C)C)c1ccccc1,1,12,-1,3,8,x,x,
Oc1ccc(C=Nc2ccccc2-c2nc3ccccc3[nH]2)c(O)c1,38*,i,i,i,i,-88,-96,
CCN1CCSc2ccc(C(=O)NCc3ccccc3C)cc21,20*,i,i,-434,i,-21,-25,
Cc1ccc(S(=O)(=O)CNC(=S)c2cccc(C)c2)cc1,1,10,2,2,0,x,x,
Cn1c(-c2cccs2)nc2ccccc21,0,-153,-35,-68,-18,x,x,
Cn1c(CSCc2ccc(Cl)cc2Cl)n[nH]c1=S,0,6,-2,0,-2,x,x,
COc1cc(OC)c(OC)cc1/C=C1/Cc2ccccc2C1=O,21*,1,-127,-4,-92,92*,90*,
